PI5P4Ka inh – qHTS for Inhibitors of phosphatidylinositol 5-phosphate 4-kinase (PI5P4K); max response, %; actives 1.2% (n = 330,000); PI5P4Kalpha enzyme, ADP-Glo luminescence, 60 min; stronger effect = lower value; Phosphatidylinositol 5-phosphate 4-kinase type-2 alpha (Homo sapiens), P48426; AID 652105, 2013; active = max response of -50% or lower; inconclusive = between -30% and -50%; inactive = -30% or higher; note: value at the top dose of about 77 µM
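Luminescence from ADP-Glo served as readout of PI5P4Kalpha activity in a qHTS format. Reaction: enzyme, substrate, compound, ATP at 5 microM final, 60 min at RT.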
PI4K2A block – qHTS for small molecular inhibitors of PI4K2A; Phosphatidylinositol 4-kinase type 2-alpha (Homo sapiens), Q9BTU6; purified PI4K2A, ADP-Glo luminescence, 1 h; stronger effect = lower value; actives 0.13% (n = 420,000); activity change, negative = inhibition, % at 76.9 µM; in the data active = activity change below about -50%; inconclusive = mostly about -30% to -49%;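 note: -100% = wells without enzyme as full effect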
Target sequence (Q9BTU6 whole entry, looked up): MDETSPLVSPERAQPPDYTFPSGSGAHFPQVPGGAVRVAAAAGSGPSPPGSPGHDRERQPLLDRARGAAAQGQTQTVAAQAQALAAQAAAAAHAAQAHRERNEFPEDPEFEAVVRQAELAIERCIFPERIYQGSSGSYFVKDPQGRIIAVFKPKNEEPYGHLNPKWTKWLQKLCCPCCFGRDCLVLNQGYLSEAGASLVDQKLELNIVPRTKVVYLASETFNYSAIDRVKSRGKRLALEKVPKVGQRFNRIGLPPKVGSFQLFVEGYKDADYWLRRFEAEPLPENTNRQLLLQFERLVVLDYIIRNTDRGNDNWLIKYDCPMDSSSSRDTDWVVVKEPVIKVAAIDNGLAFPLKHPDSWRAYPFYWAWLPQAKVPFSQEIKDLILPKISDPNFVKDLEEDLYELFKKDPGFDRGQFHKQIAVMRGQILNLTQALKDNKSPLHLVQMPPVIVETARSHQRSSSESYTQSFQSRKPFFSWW
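ADP-Glo luminescence measured ADP generated by PI4K2A enzyme (4 ug/mL before mixing) with 1.2 mM PI substrate (pre-mix) and 300 microM ATP (pre-mix). Tris pH7.5 buffer with MgCl2, Triton X-100; 1 h reaction at ambient temperature.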
CtBP-E1A blk – qHTS Assay for Inhibitors of the CtBP/E1A Interaction; activity change, % (no concentration beside the values); actives 0.49% (n = 340,000); AlphaScreen GST-E1A/His-CtBP binding, 1536-well; stronger effect = lower value; CtBP / adenovirus E1A interaction (AlphaScreen)
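GST-E1A and His-tagged CtBP (125 nM each as 5X stock) were preincubated with pin-transferred compound for 2 h at 37 °C in the dark, then glutathione donor and nickel acceptor beads were added for 1 h before AlphaScreen reading.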
Six1-Eya2 inh – qHTS Assay for Inhibitors of the Six1/Eya2 Interaction; Homeobox protein SIX1 (Homo sapiens) + Protein phosphatase EYA2 (Homo sapiens), …; AlphaScreen GST-Six1/His-Eya2 binding, biochemical; stronger effect = lower value; activity change, % (no concentration beside the values); actives 0.56% (n = 360,000); AID 651725, 2012
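Compounds are tested against tagged Six1 and Eya2 proteins bridged by glutathione donor and nickel acceptor beads; after a one-hour incubation at 37 °C without light, AlphaScreen emission is recorded.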
Akt phos inh – HTS Assay for Inhibitors of Akt Phophorylation: Primary Screen | AID 651550, 2012 | Neuro2A IGF-stimulated pAkt S473 HTRF, 20 min; stronger effect = lower value | actives 0.32% (n = 360,000) | activity change, % for hits at 50 µM; in the data active = activity change below about -80%; inconclusive = mostly about -51% to -80%
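Neuro2A cells in DMEM with 0.5% FBS, overnight at 37 deg C, given compound at single 50 µM final, then IGF (6 nM final) for 20 min at 37 deg C. Lysed; phospho-Akt Ser473 by HTRF after 24 h, 665/615 ratio.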
An asterisk follows results filed as active. Only some compounds are listed: those with a hit (about 1.8% of all), similar ones and a draw of the others. Cut-off read from the data, not from the text of the source, unless noted: active = activity change below about -65%; inconclusive = mostly about -30% to -63%; inactive = weaker than that. Unless noted, % is set by controls: 0 for no effect and ±100 for the full control effect.

How did Cc1cc(C)n2cc(CSc3ncccc3C(=O)O)nc2n1 do in these assays?
PI5P4Ka inh: 7; PI4K2A block: -13; CtBP-E1A blk: -2; Six1-Eya2 inh: -1; Akt phos inh: -111%*

What do the screens show for `Cc1ccc(OCc2nc(-c3ccccn3)n[nH]2)cc1`?
PI5P4Ka inh: 7; PI4K2A block: 7; CtBP-E1A blk: -98*; Six1-Eya2 inh: -92*; Akt phos inh: inactive

Results for COc1cccc(/C=N/NC(=O)c2cc(-c3cccn3C)n[nH]2)c1 ?
PI5P4Ka inh: 0; PI4K2A block: -4; CtBP-E1A blk: inconclusive; Six1-Eya2 inh: inconclusive; Akt phos inh: inactive

What do the screens show for `COc1cc(S(=O)(=O)N2CCCCC2)ccc1NC=O`?
PI5P4Ka inh: 1; PI4K2A block: -1; CtBP-E1A blk: -10; Six1-Eya2 inh: 14; Akt phos inh: inactive

Results for Cc1cc(Cl)c2ccc3ccccc3c2n1 ?
PI5P4Ka inh: 6; PI4K2A block: -2; CtBP-E1A blk: 12; Six1-Eya2 inh: 15; Akt phos inh: inactive

How did CC(C)S(=O)(=O)c1nsc2nc(=O)c(/C=C3\C=Nc4ccccc43)c(N)n12 do in these assays?
PI5P4Ka inh: -79*; PI4K2A block: 1; Six1-Eya2 inh: 0; Akt phos inh: inactive

How did O=c1[nH]c(/C=C\c2cccnc2)c([N+](=O)[O-])c(=O)[nH]1 do in these assays?
PI5P4Ka inh: inconclusive; PI4K2A block: -3; CtBP-E1A blk: -13; Six1-Eya2 inh: -9; Akt phos inh: inactive

Results for Cc1ccc(C(c2c(O)nc3n(c2=O)CCS3)c2c(O)nc3n(c2=O)CCS3)cc1 ?
PI5P4Ka inh: -27; PI4K2A block: -52*; CtBP-E1A blk: -9; Six1-Eya2 inh: 7; Akt phos inh: inactive

Results for COc1cccc(-c2cc(=O)c3cc(NC(C)=O)ccc3[nH]2)c1 ?
PI5P4Ka inh: -6; PI4K2A block: -5; CtBP-E1A blk: -23; Six1-Eya2 inh: -19; Akt phos inh: inactive

What do the screens show for `Oc1ccc(C=NNc2ccccn2)c(O)c1`?
PI5P4Ka inh: -8; PI4K2A block: -18; CtBP-E1A blk: -5; Six1-Eya2 inh: -91*; Akt phos inh: inactive

What do the screens show for `C/C(=N/O)c1cc(C(C)(C)C)c(O)c(C(C)(C)C)c1`?
PI5P4Ka inh: 5; PI4K2A block: 3; CtBP-E1A blk: -1; Six1-Eya2 inh: -1; Akt phos inh: -122%*

What do the screens show for `CCn1c(SCC(=O)OCc2ccccc2)nnc1-c1ccco1`?
PI4K2A block: -2; CtBP-E1A blk: 1; Six1-Eya2 inh: 2; Akt phos inh: inactive

What do the screens show for `Cn1cc(Br)c(C(=O)Nc2sc3c(c2C(N)=O)CCC3)n1`?
PI5P4Ka inh: inconclusive; PI4K2A block: 0; CtBP-E1A blk: -79*; Six1-Eya2 inh: -71*; Akt phos inh: inactive

Results for Cc1cccc(NC(=O)CCn2cnc3ccccc3c2=O)c1 ?
PI4K2A block: 2

How did CCOc1ccc(-c2nonc2NC(=O)COc2c(C)cc(C)cc2C)cc1OCC do in these assays?
PI4K2A block: -5

Results for O=c1[nH]nc(-c2ccccc2)c2ccccc12 ?
PI5P4Ka inh: -14; PI4K2A block: -1; CtBP-E1A blk: -1; Six1-Eya2 inh: -1; Akt phos inh: inactive

How did CCCSc1cc(NCCOC(=O)CCC)c([N+](=O)[O-])c2nonc12 do in these assays?
PI5P4Ka inh: 3; PI4K2A block: 23; CtBP-E1A blk: -2; Six1-Eya2 inh: -23; Akt phos inh: inactive

Results for COc1cc2c(cc1OC)CN(C(=O)c1cccc([N+](=O)[O-])c1)CC2 ?
PI5P4Ka inh: -14; PI4K2A block: -2; CtBP-E1A blk: 0; Six1-Eya2 inh: -11; Akt phos inh: inactive

Results for C#CCOCCOCCOCCNc1nc(N2CCN(C(=O)CCCCCCCCCCNC(=O)[C@H](CCCCN)n3cc(CCO)nn3)CC2)nc(N2CCN(C(=O)CCCCCCCCCCNC(=O)[C@@H]([C@H](C)O)n3cc(C)nn3)CC2)n1 ?
PI5P4Ka inh: -84*; PI4K2A block: -4; CtBP-E1A blk: 0; Six1-Eya2 inh: -2; Akt phos inh: inactive

What do the screens show for `CCN(CC)S(=O)(=O)c1cc(C(=O)Nc2nncs2)c(Cl)cc1Cl`?
PI4K2A block: -3; CtBP-E1A blk: -9; Six1-Eya2 inh: -2; Akt phos inh: inactive

What do the screens show for `CCOC(=O)Cc1nnc(NC(=O)c2ncn[nH]2)s1`?
PI5P4Ka inh: -29; PI4K2A block: -9; CtBP-E1A blk: -71*; Six1-Eya2 inh: inconclusive; Akt phos inh: inactive

How did Cn1c(C(=O)NCc2cccnc2)cc2sccc21 do in these assays?
PI4K2A block: -6; CtBP-E1A blk: 2; Six1-Eya2 inh: 1; Akt phos inh: -83%*

Results for Cc1ccc(C)c(CC(=O)N2CCCC(c3cc(C(=O)NCc4ccccc4)no3)C2)c1 (stereo unspecified) ?
PI5P4Ka inh: 1; PI4K2A block: 1; CtBP-E1A blk: 1; Six1-Eya2 inh: -2; Akt phos inh: inactive

What do the screens show for `C#CCOCCOCCOCCNc1nc(N2CCN(C(=O)CCCCCCCCCCNC(=O)[C@H](CCCCN)n3cc(CCO)nn3)CC2)nc(N2CCN(C(=O)CCCCCCCCCCNC(=O)[C@H](CCCCN)n3cc(CCO)nn3)CC2)n1`?
PI5P4Ka inh: -67*; PI4K2A block: 2; CtBP-E1A blk: -1; Six1-Eya2 inh: 0; Akt phos inh: inactive

How did C/C(=N\NC(=O)c1ccc(NS(=O)(=O)c2cccs2)cc1)c1ccc(O)cc1O do in these assays?
PI5P4Ka inh: -96*; PI4K2A block: -4; CtBP-E1A blk: inconclusive; Six1-Eya2 inh: inconclusive; Akt phos inh: inactive

Results for O=C(N/N=C/c1cc(Br)ccc1O)c1cccc(N2CCCC2=O)c1 ?
PI5P4Ka inh: -10; PI4K2A block: 0; CtBP-E1A blk: -67*; Six1-Eya2 inh: -78*; Akt phos inh: inactive

Results for Cn1c(CCCNC(=O)c2ccco2)nc2ccccc21 ?
PI5P4Ka inh: -70*; PI4K2A block: 1; CtBP-E1A blk: -3; Six1-Eya2 inh: 1; Akt phos inh: inactive

What do the screens show for `Nn1c(SCC(=O)Nc2ccccc2F)nnc1-c1cccnc1`?
PI4K2A block: -5; CtBP-E1A blk: -4; Six1-Eya2 inh: 0; Akt phos inh: inactive

Results for C/C(=N\OC(=O)c1ccc(Cl)cc1)c1nccs1 ?
PI5P4Ka inh: -8; PI4K2A block: -2; CtBP-E1A blk: 2; Six1-Eya2 inh: -1

Results for COc1ccc(C(=O)Nc2ccc(Cl)c(Cl)c2)c(OC)n1 ?
PI5P4Ka inh: 1; PI4K2A block: -1; CtBP-E1A blk: -2; Six1-Eya2 inh: 12; Akt phos inh: -129%*

Screening data (PubChem)
